Bioassay records deposited in PubChem BioAssay by National Center for Advancing Translational Sciences (NCATS).
ELG1 genotox = induces genotoxicity in HEK293T cells with luciferase-tagged ELG1 | HEK293T ELG1-luciferase reporter, luminescence, 16 h | Potency, µM (doses to about 46 µM), for inactives: at the highest dose activity change, positive = activation, actives largely listed as activators | hit rate 1.3% among 330,000; note: % of control where 0% means no effect; nearly all actives have a fitted effect of over 60% in size
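Genotoxic stress is detected as increased luminescence from luciferase-tagged ELG1 in HEK293T cells, measured with ONE-Glo after a 16 hr treatment at 37 °C.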
NPC1 promoter act = activates the NPC1 promoter; Huh7 NPC1 promoter luciferase reporter, 24 h; Potency, µM (series often up to 9.22 µM), for the others: at the highest dose activation, actives largely listed as activators; hit rate 2.4% among 320,000; note: % of control where 0% means no effect; nearly all actives have a fitted effect of over 60% in size
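Readout is luciferase luminescence, reflecting NPC1 promoter activation in stably transfected Huh7 cells after 24 h compound exposure at 37 °C in reduced-serum medium with 10% FBS.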
FLuc counter = firefly luciferase modulation, counter-screen for miR-21 project. hit rate 6.9% among 360,000. Potency, µM (top dose mostly 57.5 µM), inactives show top-dose activity change, negative = inhibition, most hits filed as inhibitors. purified FLuc, Km substrates, luminescence inhibition;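 note: plate controls were vehicle for no effect and reference inhibitor for full effect; nearly all actives have a fitted effect of over 55% in size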
Target sequence (P08659 whole entry, looked up): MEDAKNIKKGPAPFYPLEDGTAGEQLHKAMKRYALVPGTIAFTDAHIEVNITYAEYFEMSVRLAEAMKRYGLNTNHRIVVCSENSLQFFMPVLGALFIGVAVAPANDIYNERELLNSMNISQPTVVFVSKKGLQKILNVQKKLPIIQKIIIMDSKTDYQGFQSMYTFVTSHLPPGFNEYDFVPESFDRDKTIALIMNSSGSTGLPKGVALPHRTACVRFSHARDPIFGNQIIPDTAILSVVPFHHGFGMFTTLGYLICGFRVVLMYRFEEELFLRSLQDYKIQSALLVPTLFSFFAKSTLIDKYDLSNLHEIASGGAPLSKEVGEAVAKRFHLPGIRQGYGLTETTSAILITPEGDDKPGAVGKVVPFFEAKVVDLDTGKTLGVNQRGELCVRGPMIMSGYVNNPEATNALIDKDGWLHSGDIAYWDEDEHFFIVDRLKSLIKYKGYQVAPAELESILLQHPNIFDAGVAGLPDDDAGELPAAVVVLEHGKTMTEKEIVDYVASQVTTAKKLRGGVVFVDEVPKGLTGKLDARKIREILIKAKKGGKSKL
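Purified P. pyralis luciferase (10nM final) with 10uM D-luciferin and 10uM ATP (Km levels) in 50mM Tris acetate pH 7.5, 10mM Mg acetate, 0.01% Tween-20, 0.05% BSA; qHTS 6-point titration, ~60 µM downward; luminescence read.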
Luc counter = blocks Kinase-Glo luciferase, a counter-screen artifact; Q27757; Kinase-Glo luciferase, ATP luminescence, 8 min; Potency, µM (titrated, usually from 38.3 µM), inactives show top-dose activity change, negative = inhibition, hits mostly inhibitors; hit rate 0.28% among 200,000; note: % is set by controls: 0 for no effect and ±100 for the full control effect; nearly all actives have a fitted effect of over 60% in size
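Light output from Kinase-Glo luciferase with luciferin and 10 uM ATP in 50 mM imidazole pH 7.2, KCl, MgCl2, Tween 20, BSA; compound pin-delivered, 8-min ambient incubation, then luminescence read.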
Rab9 promoter act = Rab9 promoter activation. Huh7 Rab9 promoter-luciferase reporter, luminescence, 24 h. Potency, µM (top dose mostly 9.22 µM), for inactives: top-dose activation, negative = inhibition, hits mostly activators. hit rate 2.8% among 320,000. AID 485297; note: % of control where 0% means no effect; nearly all actives have a fitted effect of over 60% in size
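Promoter activation is measured as luciferase luminescence in Huh7 cells stably transfected with a Rab9 promoter–luciferase construct, following 24 h compound exposure at 37 °C and 10 min reagent incubation at ambient temperature.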
SMN2 splice enh = SMN2 splice variant enhancement. HEK293 SMN2-luciferase splicing reporter, luminescence, 30-36 h. Potency, µM (top dose mostly 46.1 µM), inactives show at the highest dose activity change, positive = activation, most hits filed as activators. hit rate 2.8% among 210,000. AID 1458; note: % of control where 0% means no effect; nearly all actives have a fitted effect of over 55% in size
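HEK293 cells carry an SMN2 […]–luciferase reporter in which exon 7 inclusion puts luciferase in frame. Cells were plated 10-12 h before compound addition, then incubated 30-36 h at 37C. ONE-Glo luminescence was read; sodium butyrate at 4.5 mM final served as control.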
Numbers without * were called inactive; ? = inconclusive; / = no result shown; [ ] = remark or other dose. In the library only some 7.3% were active in any assay of this set; here they are far more common. Calls come from the whole dose curve; as a rule, active = well fitted curve in the direction sought with a large enough effect; inconclusive = small, poorly fitted or top-dose-only effect, or another doubt; inactive = no such curve, though single readings can be large; an effect the other way counts as inactive or inconclusive. Potency is the fitted concentration of half-maximal effect.

SMILES	ELG1 genotox	NPC1 promoter act	FLuc counter	Luc counter	Rab9 promoter act	SMN2 splice enh
Cc1ccc(S(=O)(=O)n2nc(-c3ccccc3)nc2NCc2ccc(Cl)cc2)cc1	/	/	1%	/	/	3%
COc1ccc2c(c1)S/C(=C\C(=O)c1ccncc1)N2C	21µM*	?	6.7µM*	-8%	?	2%
Cn1cc(S(=O)(=O)N2CCCCC2)cc1C(=O)Nc1cccc(C#N)c1	/	/	-2%	/	/	/
O=C(CSc1ncnc2c1nnn2-c1ccc(F)cc1)NCc1ccco1	0%	-4%	-16%	0%	-3%	-10%
CCC(=O)Nc1ccc2c(c1)nc1n2CCSC1	15%	0%	?	-4%	-4%	-24%
COc1ccc(Cl)cc1NC(=O)CSc1cn(CC(=O)N2CCCCCC2)c2ccccc12	/	/	-18%	/	/	/
CCOC(=O)c1cnn(-c2ccc(OC)cc2)c1C1CCN(C(=O)OC(C)(C)C)CC1	/	/	-1%	/	/	-7%
COc1ccc(-c2cc(C(F)(F)F)n3nc(C(=O)N4CCCCC4)cc3n2)cc1	-6%	2%	?	-5%	-2%	-10%
Cc1c(Cl)cccc1NC(=O)Cn1nnc(-c2nc(-c3ccccc3)no2)c1N	/	/	-1%	/	/	/
CN(C)/C=C1\Oc2ccc3ccccc3c2C1=O	14%	3.2µM*	17µM*	-23%	?	18µM*
CCCCN(CCCC)c1ncnc2c1cnn2-c1cccc(C)c1	/	/	-8%	/	/	/
COC(=O)c1cccc(C(=O)Nc2ccc(C)cc2Br)n1	11%	6%	11µM*	-4%	-18%	?
N#Cc1ccccc1CSc1nc2ccc(NC(=O)c3ccccc3C(=O)O)cc2s1	12%	-5%	?	-1%	2%	/
Cc1csc(NC(=O)c2ccc3c(c2)OCO3)n1	?	?	3.4µM*	/	18%	/
CC(C)(C)C1CCc2onc(C(=O)Nc3sc4c(c3C(N)=O)CCCC4)c2C1 (stereo not drawn)	/	/	-16%	/	/	-2%
COc1ccc(Cn2cc(S(=O)(=O)c3ccc(C)cc3)c(=O)c3cc(F)ccc32)cc1	/	/	-4%	/	/	3%
CC(C)(C)CC(=O)Nc1nnc(CCc2ccccc2)s1	?	3.2µM*	?	/	3.2µM*	/
O=C(Cn1cc2c(n1)CCCC2)Nc1cc(C(F)(F)F)ccc1Cl	/	/	-5%	/	/	-6%
Cc1cc(C(=O)CSc2nnnn2C)c(C)n1-c1cccc(F)c1	?	4µM*	7.6µM*	-2%	1.3µM*	13µM*
COc1cc(C(=O)Nc2ccc(-c3nc4cc(C)c(C)cc4o3)cc2)cc(OC)c1OC	/	/	-1%	/	/	6%
CCC(C)NC(=O)c1cnn(-c2ccc(Cl)cc2)c1C1CCN(C(=O)OC(C)(C)C)CC1 (stereo not drawn)	/	/	4%	/	/	/
COc1ccc(-c2nsc(NC(=O)c3oc4cc(C)c(C)cc4c3C)n2)cc1	/	/	-6%	/	/	4%
COc1ccc(N2CCN(c3ncnc4onc(C)c34)CC2)cc1	/	/	-2%	/	/	/
C#CCSc1nnc(-c2ccc(C)cc2)o1	23µM*	3.5µM*	7.6µM*	-4%	2.2µM*	13µM*
CN(C)c1cccc(C(=O)NCC2CCCO2)c1 (stereo not drawn)	?	16%	-4%	-1%	27%	28µM*
SMILES	ELG1 genotox	NPC1 promoter act	FLuc counter	Luc counter	Rab9 promoter act	SMN2 splice enh
CCOc1ccc(OCc2cccc(C(=O)N3CCOCC3)c2)cc1	0.13µM*	0.089µM*	0.3µM*	-10%	0.089µM*	0.35µM*
Cc1ccc(C(=O)Nc2ccc3c(c2)nc(CCNC(=O)c2ccco2)n3C)cc1	?	3.5µM*	?	/	3.5µM*	/
O=C(COc1ccc(Cl)cc1Cl)NC(=S)Nc1ccccc1C(=O)O	4%	5%	6.7µM*	1%	12%	/
COCCNC(=O)CCN1C(=O)c2cccnc2Oc2ccc(C)cc21	/	/	-2%	/	/	/
COc1ccc(C(=O)Nc2nc3cc4c(cc3s2)OCO4)c(OC)c1	?	0.79µM*	0.43µM*	/	0.79µM*	/
Clc1ccc(-n2ncc3c(NCCN4CCOCC4)ncnc32)cc1	3.7µM*	29%	6.7µM*	-4%	5%	-47%
COc1ccc(C(=O)CSc2nnn(-c3cccc(NC(C)=O)c3)n2)cc1	5%	?	17µM*	/	?	/
Nc1nc(-c2ccc3ccccc3c2)cc(-c2cc(-c3ccc4ccccc4c3)nc(N)n2)n1	/	/	/	-1%[7.66 µM]	/	-2%[9.22 µM]
CCOc1ccc(/C=C/C2=Cc3c(sc(NC(=O)CSc4n[nH]c(N)n4)c3C#N)C(C)(C)C2)cc1	-16%	11%	9.5µM*	-5%	1%	3%
CN(C)c1ccc(C=NCC2COc3ccccc3O2)cc1 (stereo not drawn)	3%	-5%	12µM*	0%	-4%	/
O=C(Nc1ccc(NC(=O)C2CC2)nc1)c1ccco1	?	?	?	-7%	?	17%
O=[N+]([O-])c1cccc(N/N=C/c2cccc(O)c2O)c1	?	-17%	15µM*	0%	2%	?
CC1CCN(C(=O)CSc2ccc(-c3ccccc3)nn2)CC1	-8%	0%	-14%	6%	-2%	-24%
CCOc1ccc(Nc2c3ccccc3nc3ccccc23)cc1	-7%	-23%	-8%	/	-25%	/
COc1ccc(/C=N/Nc2ccccn2)cc1OC	?	?	7.6µM*	/	?	/
CC(C)=CCC[C@](C)(O[C@@H]1O[C@H](CO)[C@@H](O)[C@H](O)[C@H]1O)[C@H]1CC[C@]2(C)[C@@H]1[C@H](O)C[C@@H]1[C@@]3(C)CC[C@H](O[C@@H]4O[C@H](CO)[C@@H](O)[C@H](O)[C@H]4O[C@@H]4O[C@H](CO)[C@@H](O)[C@H](O)[C@H]4O)C(C)(C)[C@@H]3[C@@H](O)C[C@]12C	/	/	/	4%[39.9 µM]	/	/
C/C(=N\Nc1nc(C)cc(-c2ccccc2)n1)c1ccc(O)cc1	-3%	13%	4.3µM*	/	-31%	/
C[C@@H](C1[C@@H](O)CC2C3C=CC4C[C@@H](O)CC[C@]4(C)[C@H]3CC[C@@]21C)[C@@H]1CCCCN1 (stereo partly drawn)	/	/	/	-2%	/	10%
COc1cc(C2c3c(-c4cc(C)ccc4O)n[nH]c3C(=O)N2CCCO)ccc1OCCC(C)C (stereo not drawn)	/	/	-2%	/	/	2%
O=C(Nc1nc2ccc(Cl)cc2s1)c1cccc(N2C(=O)CCC2=O)c1	?	15%	1.3µM*	/	?	/
COc1cccc(CSc2nc3ccccc3[nH]2)c1	?	3.5µM*	4.3µM*	-8%	1µM*	16µM*
COc1ccc(-c2cn3c(C)c(C(=O)Nc4cccc(C)n4)sc3n2)cc1	-12%	0%	12µM*	-2%	2%	?
CC(C)(C)c1ccc(/C=C2/SC(N3CCCC3)=NC2=O)cc1	3%	-3%	12µM*	/	11%	/
